# Laboratory results: PubChem BioAssay (NCI)
# About 83,000 compounds went through this panel and 20% of them were active in at least one assay; those are over-represented in the sample as a whole.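 Step 1: grow cells in 96-well plates. Step 2: add test compound at a single concentration. Step 3: incubate 48 h. Step 4: record percent growth.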 A number with no mark means an inactive call. Activity calls are given as the source filed them. Rule for the calls: active = growth percent below 10; inactive = the rest.
# What was measured:
# Test in all cases: NCI-60 one-dose screen, 48 h (100 = growth as untreated, 0 = no growth, -100 = all killed)
# Details in all cases: 10 µM unless noted
# [1] = test system: SK-MEL-2 melanoma
# [2] = test system: EKVX NSCLC
# [3] = test system: SN12C renal
# [4] = test system: UO-31 renal
# [5] = test system: TK-10 renal
# [6] = test system: A498 renal
# [7] = test system: CCRF-CEM leukemia
# [8] = test system: MOLT-4 leukemia
# [9] = test system: SR leukemia
# [10] = test system: RPMI-8226 leukemia
# [11] = test system: OVCAR-8 ovarian
# [12] = test system: OVCAR-5 ovarian
# [13] = test system: OVCAR-4 ovarian
# [14] = test system: SK-OV-3 ovarian
# [15] = test system: IGROV1 ovarian
# [16] = test system: OVCAR-3 ovarian
# [17] = test system: HS 578T breast
# [18] = test system: NCI/ADR-RES ovarian
# [19] = test system: T-47D breast
# [20] = test system: ACHN renal
Compound,growth [1],growth [2],growth [3],growth [4],growth [5],growth [6],growth [7],growth [8],growth [9],growth [10],growth [11],growth [12],growth [13],growth [14],growth [15],growth [16],growth [17],growth [18],growth [19],growth [20]
CCCCc1n(Cc2ccc3ccccc3n2)cc[n+]1Cc1ccc2ccccc2c1,-35.7% (active),41.7%,1.13% (active),69.2%,-5.08% (active),7.02% (active),6.45% (active),4.42% (active),-27.1% (active),-7.1% (active),2.38% (active),24%,28.6%,-14% (active),-14.7% (active),5.59% (active),16.6%,101%,-0.345% (active),
Cc1nnc(/N=C2\NC(=O)/C(=C/c3ccsc3)S2)s1,95.5%,93.6%,99.7%,81.2%,96.7%,87.7%,95.1%,95%,103%,94%,104%,107%,90.6%,89.5%,90.7%,93.3%,96.4%,94.8%,84.4%,
COc1ccc2c(c1)C1(C(=O)N2)C(C#N)=C(c2ccccc2)Nc2c1c(-c1ccccc1)nn2-c1ccccc1 (stereo not given),84.9%,78.4%,1.61% (active),80.1%,90.7%,50.1%,16.6%,38.2%,21.5%,67.6%,-10.9% (active),83.1%,-1.01% (active),78.8%,49.6%,-69.2% (active),40%,92.7%,63.4%,
N#Cc1c(-c2ccc(F)cc2)nc(N=Nc2c(O)[nH]c3ccc(Cl)cc23)nc1N1CCOCC1,64%,72.5%,-9.86% (active),6.44% (active),11.6%,51.2%,58.7%,48.5%,47%,80.1%,19.1%,84.5%,-37.7% (active),17.2%,29.3%,21.6%,15.5%,16.4%,46.7%,
CC(=O)Nc1ccc2c(c1)Cc1cc(F)ccc1-2,94.8%,104%,107%,56.8%,104%,73.2%,99.1%,89.4%,87.5%,93.6%,97.5%,106%,109%,106%,92.8%,98.6%,103%,97.5%,82.8%,
COc1cc(NC(=O)COc2cc(C)nc3ccc(OC)cc23)cc(OC)c1,92.2%,91.5%,88.9%,69.8%,96.5%,63.7%,82%,89.9%,-8.57% (active),81.3%,93.6%,107%,99%,96.3%,104%,98.9%,95.1%,86.6%,95.8%,
O=C(Nc1cc(Br)ccn1)c1cc2cc(Nc3nc(-c4ccccc4)nc4ccccc34)ccc2oc1=O,90.8%,109%,110%,75.4%,106%,112%,107%,100%,82.2%,108%,103%,115%,111%,103%,115%,113%,107%,113%,98.3%,
Nc1cc(N)c(S(=O)(=O)O)cc1N=Nc1cc([N+](=O)[O-])ccc1O,98.1%,103%,100%,89.4%,102%,103%,93.9%,90.5%,90.3%,98.8%,,108%,109%,93.8%,106%,113%,103%,,97.2%,109%
O=C(O)CCNC1CCCCC1,-21.2% (active),115%,88.3%,,118%,94.6%,102%,103%,105%,96.3%,99.9%,86%,103%,101%,105%,108%,96.6%,93.1%,104%,103%
COc1ccc2nc(-c3ccc(Cl)cc3)cc(C(=O)N3N=C(c4ccc(N)cc4)CC3c3ccccc3)c2c1 (stereo not given),43.2%,35.6%,57.8%,,68.1%,56.9%,31.2%,43.2%,25.1%,29%,,80.9%,65.8%,46.1%,53.9%,9.64% (active),48.4%,,38.8%,52.8%
CSc1nc(-c2cccs2)c2c(N)[nH]nc2n1,104%,73.1%,109%,,93.4%,66.7%,109%,87%,73.3%,112%,102%,106%,108%,89.9%,111%,109%,106%,102%,90.3%,101%
O=C(/C(=C/c1ccc([N+](=O)[O-])cc1)SCc1ccccc1)c1ccc(Cl)cc1,84.5%,72.6%,-25.4% (active),,103%,76.5%,9.82% (active),13.5%,-1.55% (active),-15.8% (active),76.2%,95.4%,74.5%,87.6%,57%,70.6%,75.7%,62%,47.8%,76.5%
O=S(=O)(O)c1ccc(N=NSc2ccc3ccccc3c2)cc1,92.4%,99.4%,107%,,103%,107%,89.8%,94.2%,104%,91.7%,108%,106%,101%,112%,93.2%,98.6%,98.7%,96.4%,82.2%,95.3%
C=C(C)[C@@H]1CC[C@]2(C(=O)OCCCC[P+](c3ccccc3)(c3ccccc3)c3ccccc3)CC[C@]3(C)[C@H](CC[C@@H]4[C@@]5(C)CC[C@H](OC(=O)C(Cl)Cl)C(C)(C)[C@@H]5CC[C@]43C)[C@@H]12,-67.5% (active),-13.3% (active),-62.2% (active),,-36.2% (active),-58.9% (active),0.798% (active),-45% (active),-34% (active),-40% (active),-1.54% (active),-1.72% (active),-0.103% (active),-5.89% (active),-23.3% (active),-42.7% (active),-0.621% (active),,-14.3% (active),
CC(=O)c1cnc(-c2ccccc2)nc1CBr,98.3%,79.7%,51.2%,,79%,82%,35.8%,26%,-20.9% (active),37.7%,89.3%,96.3%,79.7%,105%,89.2%,30.1%,89%,92.2%,38.5%,35.3%
